# Bioassay records (PubChem)
# Cav32 inh: blocks human Cav3.2 T-type calcium channel | O95180 | AID 449739 | 100,000 compounds, 4% hits | B-score at 10 µM | Cav3.2-expressing cells, Fluo-4 calcium fluorescence FDSS; stronger effect = lower value;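 active means single-dose well whose peak fluorescence ratio is a statistical outlier from its plate by either plate-standardised score or position-corrected B-score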
# CYP2C9 inhib: blocks human cytochrome P450 2C9; inhibition, % at 5 µM; P11712; 96,000 compounds, 20% hits; CYP2C9 Supersomes, luciferin-H conversion, luminescence;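 active means blocking of liver enzyme CYP2C9 beyond about 50% at 5 µM, limit read from the data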
# Target sequence (P11712 whole entry, looked up): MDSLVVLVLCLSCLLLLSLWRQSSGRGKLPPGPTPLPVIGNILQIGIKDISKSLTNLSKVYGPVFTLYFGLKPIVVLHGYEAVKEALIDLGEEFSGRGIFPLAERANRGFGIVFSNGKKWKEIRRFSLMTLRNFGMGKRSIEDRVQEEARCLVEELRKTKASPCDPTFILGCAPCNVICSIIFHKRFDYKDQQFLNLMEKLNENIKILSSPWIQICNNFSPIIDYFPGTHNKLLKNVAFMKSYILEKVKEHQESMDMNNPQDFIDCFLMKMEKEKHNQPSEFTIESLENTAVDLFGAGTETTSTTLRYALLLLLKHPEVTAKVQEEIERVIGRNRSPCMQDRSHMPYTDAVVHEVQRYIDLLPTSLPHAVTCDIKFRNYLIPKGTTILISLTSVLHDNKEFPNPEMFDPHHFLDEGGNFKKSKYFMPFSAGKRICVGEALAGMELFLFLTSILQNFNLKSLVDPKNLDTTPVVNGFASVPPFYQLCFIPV
# CYP2C19 act: activators of human cytochrome P450 2C19; P33261; recombinant CYP2C19, luciferin-H EGE luminescence; stronger effect = higher value; 0 = fully inhibited enzyme, 1 = untreated enzyme; activation factor at 5 µM; 96,000 tested, under 10 active; AID 1025;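 active means activation factor of at least 2 at 5 µM in the primary screen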;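 further: 0 = wells with 2.5 mM tranylcypromine and 1 = vehicle-only wells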
# CYP2C9 act: activators of human CYP2C9. P11712. recombinant CYP2C9, luciferin-H conversion, luminescence; stronger effect = higher value; factor 1 = untreated enzyme, 0 = blocked. activation factor at 5 µM. 96,000 compounds, 1.4% hits. AID 1024;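 active means activation factor of 2 or more for CYP2C9 at a 5 µM dose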;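 further: 0 = sulfaphenazole-blocked wells and 1 = vehicle-only wells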
# CYP2C19 inhib: human CYP2C19 inhibition. CYP2C19 Supersomes, luciferin-H EGE luminescence, 30 min. 96,000 compounds, 21% hits. inhibition, % at 5 µM;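 active means CYP2C19 inhibition above a set limit at 5 µM in the primary screen, cut at about 50% in these data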;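 further: plate controls were negative control wells for no effect and 2.5 mM tranylcypromine positive control for full effect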
# Numbers without * were called inactive; . = no result shown. Shown are actives, neighbours in structure and some others; about 27% of the full set was active somewhere.
SMILES,Cav32 inh,CYP2C9 inhib,CYP2C19 act,CYP2C9 act,CYP2C19 inhib
Cc1nn(Cc2ccccc2)c(C)c1NC(=O)CSc1nc2sc3c(c2c(=O)n1C)CCC3,0.541,.,.,.,.
O=C(C1CCCN1S(=O)(=O)c1ccc(Cl)c(Cl)c1)N1CCOCC1 (stereo unspecified),0.69,-61.9,1,1.6,-0.9
CCC(=O)Nc1ccccc1-c1nnn(CC(=O)N2c3ccccc3CC2C)n1 (stereo unspecified),-0.312,78.5*,0.6,0.2,44.7
CCn1c(Cc2cccc3ccccc23)nnc1SCC(=O)Nc1nccs1,-5.85*,.,.,.,.
Cc1cc(-c2c(C)[nH]n(-c3ccccc3)c2=O)n(-c2ccccc2)n1,-0.317,80.9*,1,0.2,0.8
O=C(CCSc1nccn1Cc1ccccc1)N1CCOCC1,-0.289,-19.6,0.9,1.2,14.8
O=C(Cc1cccc2ccccc12)N/N=C/c1ccc(Sc2nc3ccccc3s2)o1,-2.95,75.9*,0.8,0.2,16.3
COc1cccc(NC(=O)CNC(=O)c2ccc(F)cc2)c1,0.839,41.5,0.5,0.6,53.3*
O=C(Nc1ccc2c(c1)OCO2)C1Cc2ccccc2CN1S(=O)(=O)c1cccs1 (stereo unspecified),-1.74,71.8*,0.4,0.3,56.1*
COc1ccc(N=C2SC(CC(=O)Nc3ccccc3)C(=O)N2CC2CCCO2)cc1 (stereo unspecified),-2.92,73.4*,0.5,0.3,46.9
C=CCn1c(COc2ccccc2)nnc1SCC(=O)N/N=C/c1ccc(C)cc1,-1.67,29.9,0.8,0.7,19.4
CCC(C)C(NC(=O)c1ccccc1NC(=O)c1ccco1)C(=O)NC1CCCCC1 (stereo unspecified),-1.66,42.2,0.8,0.6,16.9
COCCCNC(=O)CN(c1cccc(Cl)c1)S(C)(=O)=O,.,-28.0,0.9,1.3,13.9
COc1cccc(-c2nc(CS(=O)CC(=O)NCc3ccccc3)c(C)o2)c1 (stereo unspecified),-0.149,57.8*,0.5,0.4,54.4*
CCOc1ccc(N2CC(C(=O)Nc3ccc(S(=O)(=O)N4CCOCC4)cc3)CC2=O)cc1 (stereo unspecified),-0.523,57.4*,0.8,0.4,21.6
COc1cc(OC)c(-c2nn3c(-c4cccnc4)nnc3s2)cc1OC,.,26.3,0.9,0.7,13.7
CC1(C(=O)NC2CCCCCCC2)CCC(=O)N1Cc1cccnc1 (stereo unspecified),-0.105,16.2,0.9,0.8,13.8
Cc1cc2cc3c(cc2nc1SCC(=O)Nc1nc(C)c(C)s1)OCO3,0.134,14.9,0.9,0.9,6.4
CCCCn1c(SCC(=O)c2ccc3c(c2)OCCO3)nnc1-c1ccoc1C,-1.65,90.1*,0,0.1,96.4*
Cc1cc(OC(=O)c2ccc(Cl)cc2Cl)nc(C)n1,2.99,-9.7,1.1,1.1,-6.1
Cc1nc2c(C(=O)N3CCN(C)CC3)cnn2c(C)c1Cc1ccc(Cl)cc1,0.314,25.8,0.2,0.7,82.3*
CCC(=O)NC(Nc1cccc(C)n1)(C(F)(F)F)C(F)(F)F,-0.259,1.6,1,1,-2.2
O=C(O)CSc1ccccn1,0.502,-1.4,0.9,1,5.2
COc1cccc(NC(=O)CC2SC(=Nc3ccccc3)NC2=O)c1 (stereo unspecified),.,69.5*,0.4,0.3,62.9*
Clc1ccc(OCCn2ccnc2)c(Cl)c1,-0.447,96.3*,0,0,95.1*
SMILES,Cav32 inh,CYP2C9 inhib,CYP2C19 act,CYP2C9 act,CYP2C19 inhib
COc1cc(C(=O)NCCC(=O)NCCCN2CCCCC2)cc(OC)c1OC,0.0958,-1.6,1.1,1,-5.0
N#Cc1cnn(-c2ncnc3sc4c(c23)CCCC4)c1N,-0.0598,89.2*,0.6,0.1,39.2
O=C(CSc1nnc2sc3ccccc3n12)NCc1ccco1,0.492,-186.2,0.8,2.9*,22.2
COc1ccc(-n2c(SCC(N)=O)nc3sc4c(c3c2=O)CCN(C)C4)cc1,0.254,32.7,0.3,0.7,72.9*
CC(C)(C)SCCNS(=O)(=O)c1ccccc1,-1.23,8.8,1,0.9,-3.3
CC1CCN(C(=O)CSc2nnc(CN3CCOCC3)n2-c2ccccc2)CC1,0.0303,-19.5,1.1,1.2,-11.4
CCOC(=O)c1oc2cc(O)cc(O)c2c(=O)c1OCc1ccccc1,2.4,.,.,.,.
Cc1ccc(NC(=S)NCCC(c2ccccc2)c2ccccc2)c(C)c1,-3.18,58.8*,0.4,0.4,61.2*
